{"source": "PubChem BioAssay (EPA / NIEHS)", "note": "Calls of active or inactive are those of the source. Rule for the calls: active = hit-call score of the fitted dose curve at least 0.9, where 1 is the maximum; inactive = score below 0.9.", "data": [{"experiment": "ATG_M_61_CIS: Attagene CIS-FACTORIAL HepG2 Assay for M61 Transcription Factor (Internal Marker) (AID 2282937)", "conditions": "HepG2 Attagene CIS-FACTORIAL M61 internal marker reporter; actives raise or lower the signal", "experimental": "ATG_CIS is a cell-based, multiplexed-readout assay that uses HepG2, a human liver cell line, with measurements taken at 24 hours after chemical dosing in a 24-well plate.ATG_M_61_CIS is one of 52 assay component(s) measured or calculated from the ATG_CIS assay. It is designed to make measurements of mRNA induction, a form of inducible reporter, as detected with fluorescence intensity signals by Reverse transcription polymerase chain reaction (RT-PCR) and Capillary electrophoresis technology.Data from the assay component ATG_M_61_CIS was analyzed into 1 assay endpoint. This assay endpoint, ATG_M_61_CIS, was analyzed with bidirectional fitting relative to DMSO as the negative control and baseline of activity. Using a type of inducible reporter, measures of mRNA for gain or loss-of-signal activity can be used to understand the background control at the transcription factor-level as they relate to the gene . Furthermore, this assay endpoint can be referred to as a secondary readout, because this assay has produced multiple assay endpoints where this one serves a background control function. To generalize the intended target to other relatable targets, this assay endpoint is annotated to the background measurement intended target family, where the subfamily is internal marker.\nHuman liver HepG2 cells are transiently transfected with multiple reporter transcription units (MRTUs) in 6-well plates using FuGene 6 reagent (Roche; 3 ml FuGene/1 mg DNA). The MRTU constructs are regulated by a cis-regulating element (promoter). […] A major difference between the CIS and TRANS system is that in CIS activities of endogenous TFs are measured, whereas the TRANS assay evaluates changes in activities of exogenous, chimeric NR-Gal4 proteins. […] At the end of 24 hour incubation, total RNA was isolated using TriZol reagent (Invitrogen). The isolated RNA is then reverse-transcribed using oligo(dT) primer and Mo-MLV reverse transcriptase (Invitrogen) with DNAse I (Ambion) treatment for 30 min. The one-tenth of the produced cDNA was amplified by PCR using Taq DNA polymerase (Invitrogen) and two reporter sequence-specific primers. The PCR products were fluorescently labeled by primer extension with 6-arboxyfluorescein (6-FAM) 5'-labeled reporter sequence-specific primer (2 min at 95 C, 20 s at 68 C and 10 min at 72 C) and these products were digested with 5U of HpaI (New England Biolabs) for 2h at 37 C. The fragments were purified using Qiaquick PCR columns (Qiagen), analyzed on an ABI 3130xL genetic analyzer (Applied Biosystems) with peak positions identified by using a set of X-rhodamine (ROX)-labeled MapMarker1000 molecular weight standards (BioVentures). The raw capillary electrophoresis data was processed using Attagraph software (Attagene).", "values": [{"smiles": "CC1CC(=O)O1", "note": "(stereo not given)", "outcome": "inactive"}, {"smiles": "CC(c1ccc(O)cc1)c1ccc(O)cc1", "outcome": "inactive"}, {"smiles": "OC[C@@H](O)[C@H]1O[C@@H]2O[C@H](C(Cl)(Cl)Cl)O[C@@H]2[C@H]1O", "outcome": "inactive"}, {"smiles": "OC(Cc1ccccc1Cl)(Cn1cncn1)C1(Cl)CC1", "note": "(stereo not given)", "outcome": "inactive"}, {"smiles": "CCCCCCCCCCBr", "outcome": "inactive"}, {"smiles": "c1ccc(-c2cccc(-c3ccccc3)c2)cc1", "outcome": "inactive"}, {"smiles": "Cc1cccc(C)c1NC(=O)CN1CCCC1=O", "outcome": "inactive"}, {"smiles": "C=CC(=O)OCC(COC(=O)C=C)(COC(=O)C=C)COC(=O)C=C", "outcome": "inactive"}, {"smiles": "O=C(O)CC(O)(CC(=O)O)C(=O)O", "outcome": "inactive"}, {"smiles": "Oc1c(Cl)cc(Cl)cc1Cl", "outcome": "inactive"}, {"smiles": "CN(C)C(=S)S", "outcome": "inactive"}, {"smiles": "Nc1cccnc1", "outcome": "inactive"}, {"smiles": "CC(C)O.CC(C)O.OCCN(CCO)CCO.OCCN(CCO)CCO.[Ti]", "outcome": "inactive"}, {"smiles": "CC(C)CP(=S)(S)CC(C)C", "outcome": "inactive"}, {"smiles": "O=c1nc(O)n(Cl)c(=O)n1Cl", "outcome": "inactive"}, {"smiles": "CCCSP(=S)(OCC)Oc1ccc(SC)cc1", "note": "(stereo not given)", "outcome": "inactive"}, {"smiles": "C=CCOC(N)=O", "outcome": "inactive"}, {"smiles": "ClCCN1CCOCC1", "outcome": "inactive"}, {"smiles": "CCCCCCCCCCCCOS(=O)(=O)O", "outcome": "inactive"}, {"smiles": "C=CCc1ccccc1O", "outcome": "inactive"}, {"smiles": "CC(C)N(C(=O)CCl)c1ccccc1", "outcome": "inactive"}, {"smiles": "CC(C)[N+](=O)[O-]", "outcome": "inactive"}, {"smiles": "N#Cc1cccnc1", "outcome": "inactive"}, {"smiles": "O=[N+]([O-])c1cc([As](=O)(O)O)ccc1O", "outcome": "inactive"}, {"smiles": "O=[N+]([O-])c1ccc(Nc2ccccc2)cc1", "outcome": "inactive"}, {"smiles": "Cc1cc(Cl)ccc1N", "outcome": "inactive"}, {"smiles": "Oc1cc(Cl)c(Cl)cc1Cl", "outcome": "inactive"}, {"smiles": "CC(O)(CS(=O)(=O)c1ccc(F)cc1)C(=O)Nc1ccc(C#N)c(C(F)(F)F)c1", "note": "(stereo not given)", "outcome": "inactive"}, {"smiles": "OCC(c1ccc(Cl)cc1)c1ccc(Cl)cc1", "outcome": "inactive"}, {"smiles": "O=C(NC(=O)c1c(F)cccc1F)Nc1cc(Cl)c(F)c(Cl)c1F", "outcome": "inactive"}, {"smiles": "O=S1(=O)OC(c2cc(Br)c(O)c(Br)c2)(c2cc(Br)c(O)c(Br)c2)c2ccccc21", "outcome": "inactive"}, {"smiles": "Fc1cccc(Cl)c1CCl", "outcome": "inactive"}, {"smiles": "O=c1[nH]c(=O)n(Cl)c(=O)n1Cl", "outcome": "inactive"}, {"smiles": "C[As+](C)(C)CC(=O)[O-]", "outcome": "inactive"}, {"smiles": "Cc1ccc(OP(=O)(Oc2ccc(C)cc2C)Oc2ccc(C)cc2C)c(C)c1", "outcome": "inactive"}, {"smiles": "C1CN2CCN1CC2", "outcome": "inactive"}, {"smiles": "C#CCOC(=O)/C=C(C)/C=C/CC(C)CCCC(C)C", "note": "(stereo not given)", "outcome": "inactive"}, {"smiles": "CC(C)(C)c1ccccc1O", "outcome": "inactive"}, {"smiles": "O=C(O)COc1cc(Cl)c(Cl)cc1Cl", "outcome": "inactive"}, {"smiles": "CCCCCCCCCCCCc1cccc(S(=O)(=O)O)c1", "outcome": "inactive"}]}]}
